In PubChem BioAssay (Tox21):
Values joined by “and” are separate entries in the source; they are usually repeats but may differ in a detail not shown here. Equal entries are not always repeated. Records with an inconclusive call do not appear. A call without a number means that no potency is given here. Values without a mark were called inactive. Active and inactive are the calls of the source. Calls come from the whole dose curve; as a rule, active = well fitted curve in the direction sought with a large enough effect in the repeat runs; inconclusive = weak or mixed curves; inactive = no such curve, though single readings can be large; an effect the other way counts as inactive or inconclusive.

How the values were obtained:
[1] = target: Nuclear receptor subfamily 1 group I member 2 (Rattus norvegicus) (UniProt Q9R1A7); assay: Rat pregnane X receptor (rPXR) activation by small molecules, qHTS assay (AID 1346983); conditions: rPXR luciferase reporter cells, One-Glo luminescence, 24 h; max activation: stronger effect = higher value; note: nearly all actives have a fitted effect of over 20% in size
In short: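 Cell-based rPXR luciferase reporter assay, 2,000 cells per well, rested 5hr at 37 C before compound addition in DMSO, then 24 hr at 37 C. One-Glo reagent was added and luminescence read after 30 min at room temperature.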

[2] = target: Nuclear receptor subfamily 1 group I member 2 (Homo sapiens) (UniProt O75469); assay: CYP3A4 induction through human pregnane X receptor (PXR) by small molecules, qHTS assay (AID 1346984); note: nearly all actives have a fitted effect of over 40% in size
In short: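 Cells (DPX-2; HepG2 with PXR element plus CYP3A4-promoter luciferase) settled 5hr, then were treated 24hr at 37C. A 3hr, 3uM-final Luciferin-IPA step preceded luminescence measurement with One-Glo.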

[3] = target: Nuclear receptor subfamily 1 group I member 2 (Homo sapiens) (UniProt O75469); assay: Human pregnane X receptor (PXR) activation by small molecules, qHTS assay (AID 1346985); note: nearly all actives have a fitted effect of over 40% in size
In short: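 DPX-2 cells (HepG2 co-transfected with a PXR response element and a CYP3A4-promoter luciferase construct) were seeded at 2,000 per well, rested 5 hr at 37C, then exposed to DMSO-dissolved compounds for 24 hr. Activation was read as luciferase luminescence.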
Potency is the fitted concentration of half-maximal effect.

Chain of Nuclear receptor subfamily 1 group I member 2 (Rattus norvegicus) (Q9R1A7 whole entry, looked up): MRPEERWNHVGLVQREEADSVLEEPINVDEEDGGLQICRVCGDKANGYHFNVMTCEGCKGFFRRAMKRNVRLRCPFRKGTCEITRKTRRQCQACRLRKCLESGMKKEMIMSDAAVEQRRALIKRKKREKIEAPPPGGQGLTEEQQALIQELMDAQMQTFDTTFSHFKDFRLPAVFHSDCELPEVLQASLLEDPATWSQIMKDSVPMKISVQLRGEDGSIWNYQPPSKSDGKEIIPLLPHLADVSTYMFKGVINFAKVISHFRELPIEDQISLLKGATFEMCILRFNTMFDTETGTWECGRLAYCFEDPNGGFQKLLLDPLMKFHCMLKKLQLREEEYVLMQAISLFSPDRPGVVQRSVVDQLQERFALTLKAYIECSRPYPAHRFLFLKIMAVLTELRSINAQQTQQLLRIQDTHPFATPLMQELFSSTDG

SMILES | max activation [1] | Potency [2] | Potency [3] | Potency [1]
O=C1CCC(c2ccccc2)(C2CCN(Cc3ccccc3)CC2)C(=O)N1 (centres undefined) | 4.99% | 14.1 µM (active) | 5.62 µM (active) | 
C[C@H](NCCc1ccc(O)cc1)[C@H](O)c1ccc(O)cc1 | -4.49% | inactive | inactive | 
COc1ccc(/C=C/C(=O)O)cc1 | 1.47% | inactive | inactive | 
Cc1ccc(C(C)(C)c2ccc(C)cc2)cc1 | -4.5% | inactive | inactive | 
CN(Cc1ccccc1)Cc1ccccc1 | -2.9% | inactive | inactive | 
CCCCC[C@H](O)/C=C/[C@@H]1[C@@H](C/C=C\CCCC(=O)O)[C@@H](O)C[C@H]1O | -3.99% and -0.657% | inactive | inactive | 
CC[C@@]1([C@@H]2O[C@@H]([C@H]3O[C@@](O)(CO)[C@H](C)C[C@@H]3C)C[C@@H]2C)CC[C@H]([C@]2(C)CC[C@]3(C[C@H](O)[C@@H](C)[C@@H]([C@@H](C)[C@@H](OC)[C@H](C)C(=O)O)O3)O2)O1 (stereo in doubt) | -15.4% | inactive | inactive | 
COc1ccc([C@@H]2CC(=O)c3c(O)cc(O[C@@H]4O[C@H](CO[C@@H]5O[C@@H](C)[C@H](O)[C@@H](O)[C@H]5O)[C@@H](O)[C@H](O)[C@H]4O)cc3O2)cc1O | -3.19% | inactive | inactive | 
CCCC(CCC)C(=O)OC1C[C@H]2CC[C@@H](C1)[N+]2(C)C (some centres undefined) | -0.777% | inactive | inactive | 
CO/N=C(\C(=O)N[C@@H]1C(=O)N2C(C(=O)O)=C(C[N+]3(C)CCCC3)CS[C@H]12)c1csc(N)n1 | -0.506% | inactive | inactive | 
CO/N=C(\C(=O)N[C@@H]1C(=O)N2C(C(=O)O)=C(CSc3cnns3)CS[C@H]12)c1csc(N)n1 | -0.96% | inactive | inactive | 
CCOC(=O)Cc1ccc(-c2ccccc2)cc1 | -3.15% | inactive | inactive | 
O=C(O)c1cc(O)c2c(c1)[C@H]([C@H]1c3cc(C(=O)O)cc(O)c3C(=O)c3c(O[C@@H]4O[C@H](CO)[C@@H](O)[C@H](O)[C@H]4O)cccc31)c1cccc(O[C@@H]3O[C@H](CO)[C@@H](O)[C@H](O)[C@H]3O)c1C2=O | -0.0362% | inactive | inactive | 
NC[C@@H]1CC[C@@H](N)[C@@H](O[C@H]2[C@H](O)[C@@H](O[C@H]3O[C@H](CO)[C@@H](O)[C@H](N)[C@H]3O)[C@H](N)C[C@@H]2N)O1 | -0.783% | inactive | inactive | 
C[S+](CC[C@H](N)C(=O)O)C[C@H]1O[C@@H](n2cnc3c(N)ncnc32)[C@H](O)[C@@H]1O (some centres undefined) | -2.9% and 0.617% | inactive | inactive | 
CN(C)CCC(O)(c1ccccc1)c1ccccc1Cl (centres undefined) | 2.06% | 12.6 µM (active) | 15.8 µM (active) | 
O=C(O)COc1ccc(C(=O)c2cccs2)c(Cl)c1Cl | -1.39% and -4.28% | inactive | inactive | 
N=C(N)n1cccn1 | -4.29% | inactive | inactive | 
Nc1nc(NC2CC2)c2ncn([C@@H]3C=C[C@@H](CO)C3)c2n1 |  | inactive | 7.08 µM (active) | 5.01 µM (active)
CC(C)C[C@H](NC(=O)[C@@H](COC(C)(C)C)NC(=O)[C@H](Cc1ccc(O)cc1)NC(=O)[C@H](CO)NC(=O)[C@H](Cc1c[nH]c2ccccc12)NC(=O)[C@H](Cc1cnc[nH]1)NC(=O)[C@@H]1CCC(=O)N1)C(=O)N[C@@H](CCCN=C(N)N)C(=O)N1CCC[C@H]1C(=O)NNC(N)=O | -1.54% | inactive | inactive | 
CC(=O)OCC(=O)[C@@]1(O)CC[C@H]2[C@@H]3C[C@H](C)C4=CC(=O)C=C[C@]4(C)[C@H]3[C@@H](O)C[C@@]21C |  | inactive | inactive | 7.94 µM (active)
Cc1c(N)nc([C@H](CC(N)=O)NC[C@H](N)C(N)=O)nc1C(=O)N[C@H](C(=O)N[C@H](C)[C@@H](O)[C@H](C)C(=O)N[C@H](C(=O)NCCc1nc(-c2nc(C(=O)NCCCCN=C(N)N)cs2)cs1)[C@@H](C)O)[C@@H](O[C@@H]1O[C@@H](CO)[C@@H](O)[C@H](O)[C@@H]1O[C@H]1O[C@H](CO)[C@@H](O)[C@H](OC(N)=O)[C@@H]1O)c1cnc[nH]1 | -0.9% | inactive | inactive | 
CCOc1ccc(S(=O)(=O)O)c2cccnc12 | -0.221% | inactive | inactive | 
CC[C@H]1OC(=O)C[C@@H](O)[C@H](C)[C@@H](O[C@@H]2O[C@H](C)[C@@H](O)[C@H](N(C)C)[C@H]2O)[C@@H](CCN2C[C@H](C)C[C@H](C)C2)C[C@@H](C)C(=O)/C=C/C(C)=C/[C@@H]1CO[C@@H]1O[C@H](C)[C@@H](O)[C@@H](OC)[C@H]1OC | -0.718% | inactive | inactive | 

SMILES | max activation [1] | Potency [2] | Potency [3] | Potency [1]
CC/C=C\C/C=C\C/C=C\C/C=C\C/C=C\C/C=C\CCC(=O)O | -7.03% | inactive | inactive | 
COc1cc2c(cc1OC)[C@@H](Cc1cc(OC)c(OC)c(OC)c1)[N+](C)(CCCOC(=O)CC/C=C/CCC(=O)OCCC[N+]1(C)CCc3cc(OC)c(OC)cc3[C@H]1Cc1cc(OC)c(OC)c(OC)c1)CC2 (some centres undefined) | -6.15% | inactive | inactive | 
N#Cc1c(N(CC(=O)O)CC(=O)O)sc(C(=O)O)c1CC(=O)O | -5.61% | inactive | inactive | 
Cc1cccc(C)c1NC(=O)C1CCCCN1C (centres undefined) | -1.93% | inactive | inactive | 
CCC(O)c1ccccc1 (centres undefined) | -2.74% | inactive | inactive | 
CCN(CC)CCOC[C@H]1O[C@@H](O)[C@H](OCCN(CC)CC)[C@@H](O)[C@@H]1O | -3.03% | inactive | inactive | 
CCC(=O)OC(OP(=O)(CCCCc1ccccc1)CC(=O)N1C[C@H](C2CCCCC2)C[C@H]1C(=O)O)C(C)C (some centres undefined) | -3.49% | inactive | inactive | 
CC(C)c1ncc([N+](=O)[O-])n1C | -4.41% | inactive | inactive | 
NC(N)=NCC1COC2(CCCCC2)O1 (centres undefined) | -2.55% | inactive | inactive | 
CO[C@H]1C[C@H](O[C@H]2[C@H](C)[C@@H](O[C@@H]3O[C@H](C)C[C@H](N(C)C)[C@H]3O)[C@@H](C)C[C@]3(CO3)C(=O)[C@H](C)[C@@H](O)[C@@H](C)[C@@H](C)OC(=O)[C@@H]2C)O[C@@H](C)[C@@H]1O | 3.2% | inactive | inactive | 
COc1ccc(/C=N/NC(=O)c2ccncc2)c(C(=O)O)c1OC | -2.1% | inactive | inactive | 
CN1C(C(=O)Nc2ccccn2)C(=O)c2sc(Cl)cc2S1(=O)=O (centres undefined) | -4.75% | inactive | inactive | 
CC[N+](CC)(CC)CCC(O)(c1ccccc1)C1CCCCC1 (centres undefined) | -2.27% | inactive | inactive | 
NC(=O)[C@@H]1C[C@]2(NC(=O)NC2=O)c2cc(F)ccc2O1 | -1.76% | inactive | inactive | 
CS(=O)(=O)c1ccc([C@@H](O)[C@@H](COC(=O)CN)NC(=O)C(Cl)Cl)cc1 | -5.77% | inactive | inactive | 
C[C@@H]1O[C@@H]1P(=O)(O)O | -1.9% | inactive | inactive | 
NCC[C@H](O)C(=O)N[C@@H]1C[C@H](N)[C@@H](O[C@H]2O[C@H](CN)CC[C@H]2N)[C@H](O)[C@H]1O[C@H]1O[C@H](CO)[C@@H](O)[C@H](N)[C@H]1O | -1.85% | inactive | inactive | 
O=S(=O)(O)CC(S)CS (centres undefined) | -6.49% | inactive | inactive | 
CC[C@@H](C(=O)[C@@H](C)[C@@H](O)[C@H](C)CCc1ccc(C)c(O)c1C(=O)O)[C@H]1O[C@](CC)([C@H]2CC[C@](O)(CC)[C@H](C)O2)C[C@@H]1C | -6.82% | inactive | 8.91 µM (active) | 
C[Se]CC[C@H](N)C(=O)O | -6.85% | inactive | inactive | 
CC1(C)S[C@@H]2[C@H](N3C(=O)C(c4ccccc4)NC3(C)C)C(=O)N2[C@H]1C(=O)O (some centres undefined) | -2.27% | inactive | inactive | 
CC(=NCc1ccccc1)c1ccccc1O | -4.51% | inactive | inactive | 
CC(C)(C)C(=O)OCC(=O)[C@H]1CC[C@H]2[C@@H]3CCC4=CC(=O)CC[C@]4(C)[C@H]3CC[C@]12C | -6.33% | inactive | inactive | 
Cc1cc(=O)c(C(=O)N[C@@H](C(=O)N[C@@H]2C(=O)N3C(C(=O)O)=C(CSc4nnnn4C)CS[C@H]23)c2ccc(O)cc2)c[nH]1 | -0.22% | inactive | inactive | 
